The record followed here is article PMC12820563, “FoxP3 forms a head-to-head dimer in vivo and stabilizes its multimerization on adjacent microsatellites”.

Whole data set: some 16,000 sequences, median “rpm ratio (pull-down/input)” near 0.94, cut for the highest 2% near 1.7. For the sample, the highest values were picked, then their nearest neighbours and some sequences at random.

This experiment has as its target T1, MBP-FoxP1dN (Mus musculus, UniProt P58462 326-579).
T1 sequence: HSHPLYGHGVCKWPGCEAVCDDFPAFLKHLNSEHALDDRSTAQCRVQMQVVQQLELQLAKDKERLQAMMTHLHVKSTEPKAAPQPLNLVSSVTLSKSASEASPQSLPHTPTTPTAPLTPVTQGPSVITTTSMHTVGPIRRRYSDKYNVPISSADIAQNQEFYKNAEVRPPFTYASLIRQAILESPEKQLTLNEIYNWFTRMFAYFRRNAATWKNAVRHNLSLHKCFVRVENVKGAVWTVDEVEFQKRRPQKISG
Description: PD-seq (MBP pull-down with sequencing); 20 mM Tris-HCl pH 7.5, 100 mM NaCl, 1.5 mM MgCl2, 0.4 uM protein, 0.1 uM dsDNA library, 30 min, room temperature, amylose pull-down; high values mean tight binding. As to conditions: protein: recombinant; tags: His6-MBP; chain copies: 2; dsDNA, one strand shown. Put shortly:
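Protein and DNA were mixed at 0.4 µM and 0.1 µM and held for 30 min at room temperature in Tris pH 7.5 buffer with NaCl and MgCl2; the protein was a His6-MBP-tagged, N-terminally truncated mouse FoxP3 or FoxP1 fragment from E. coli, and the DNA a Klenow-filled double-stranded degenerate library. Amylose resin captured the complexes, which were washed three times. Binding is read as reads-per-million enrichment of pull-down versus input after Illumina sequencing, with replicates pooled.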
Regarding “GATGATTGTTCTCCCAGCTGATGAATTGATGACATCGAGTAAACAAATTTTCCTAATCTTTCTGTTCAAGCGCCATCTAC”, the binding signal was 1.34 RPM ratio (pull-down/input). Regarding “GATGATTGTTCTCCCAGCTGATGAATTTCGCATCTCGAGTAAACAAATTTTCCTAATCTTTCTGTTCAAGCGCCATCTAC”, the binding signal was 1.21 RPM ratio (pull-down/input). On to “GATGATTGTTCTCCCAGCTGATGAATTTTTGTTTTCGAGTAAACAAATTTTCCTAATCTTTCTGTTCAAGCGCCATCTAC”, for which the binding signal is 2.71 RPM ratio (pull-down/input). Next, “GATGATTGTTCTCCCAGCTGATGAATTTATTGACTCGAGTAAACAAATTTTCCTAATCTTTCTGTTCAAGCGCCATCTAC”: 1.85 RPM ratio (pull-down/input); “GATGATTGTTCTCCCAGCTGATGAATTACATTCCTCGAGTAAACAAATTTTCCTAATCTTTCTGTTCAAGCGCCATCTAC”: 1.2 RPM ratio (pull-down/input). Next, “GATGATTGTTCTCCCAGCTGATGAATTATTAACCTCGAGTAAACAAATTTTCCTAATCTTTCTGTTCAAGCGCCATCTAC”: 1.06 RPM ratio (pull-down/input).

For “GATGATTGTTCTCCCAGCTGATGAATTTGCGATCTCGAGTAAACAAATTTTCCTAATCTTTCTGTTCAAGCGCCATCTAC”, the binding signal was 0.924 RPM ratio (pull-down/input). Next, “GATGATTGTTCTCCCAGCTGATGAATTACCTACCTCGAGTAAACAAATTTTCCTAATCTTTCTGTTCAAGCGCCATCTAC”: 0.913 RPM ratio (pull-down/input); “GATGATTGTTCTCCCAGCTGATGAATTCTTGCTGTCGAGTAAACAAATTTTCCTAATCTTTCTGTTCAAGCGCCATCTAC”: 1.45 RPM ratio (pull-down/input). Next, “GATGATTGTTCTCCCAGCTGATGAATTCAATGCGTCGAGTAAACAAATTTTCCTAATCTTTCTGTTCAAGCGCCATCTAC”: 1.05 RPM ratio (pull-down/input); “GATGATTGTTCTCCCAGCTGATGAATTCGTCCCCTCGAGTAAACAAATTTTCCTAATCTTTCTGTTCAAGCGCCATCTAC”: 0.772 RPM ratio (pull-down/input). Next, “GATGATTGTTCTCCCAGCTGATGAATTAACATCGTCGAGTAAACAAATTTTCCTAATCTTTCTGTTCAAGCGCCATCTAC”: 0.998 RPM ratio (pull-down/input). As to “GATGATTGTTCTCCCAGCTGATGAATTTCTGTTGTCGAGTAAACAAATTTTCCTAATCTTTCTGTTCAAGCGCCATCTAC”, the binding signal was 2.16 RPM ratio (pull-down/input).

On to “GATGATTGTTCTCCCAGCTGATGAATTTGTTTACTCGAGTAAACAAATTTTCCTAATCTTTCTGTTCAAGCGCCATCTAC”, for which the binding signal was 2.62 RPM ratio (pull-down/input). “GATGATTGTTCTCCCAGCTGATGAATTATCCATTTCGAGTAAACAAATTTTCCTAATCTTTCTGTTCAAGCGCCATCTAC”: the binding signal was 0.915 RPM ratio (pull-down/input). Next, “GATGATTGTTCTCCCAGCTGATGAATTATAATCTTCGAGTAAACAAATTTTCCTAATCTTTCTGTTCAAGCGCCATCTAC”: 0.909 RPM ratio (pull-down/input); “GATGATTGTTCTCCCAGCTGATGAATTAATGTCCTCGAGTAAACAAATTTTCCTAATCTTTCTGTTCAAGCGCCATCTAC”: 0.913 RPM ratio (pull-down/input); “GATGATTGTTCTCCCAGCTGATGAATTATTTGTATCGAGTAAACAAATTTTCCTAATCTTTCTGTTCAAGCGCCATCTAC”: 2 RPM ratio (pull-down/input).

With “GATGATTGTTCTCCCAGCTGATGAATTTTATATTTCGAGTAAACAAATTTTCCTAATCTTTCTGTTCAAGCGCCATCTAC”, the binding signal was 1.07 RPM ratio (pull-down/input). With “GATGATTGTTCTCCCAGCTGATGAATTTTTTTATTCGAGTAAACAAATTTTCCTAATCTTTCTGTTCAAGCGCCATCTAC”, the binding signal was 0.953 RPM ratio (pull-down/input).

For the sequence “GATGATTGTTCTCCCAGCTGATGAATTGCAGCAATCGAGTAAACAAATTTTCCTAATCTTTCTGTTCAAGCGCCATCTAC”, the binding signal is 1.33 RPM ratio (pull-down/input). For “GATGATTGTTCTCCCAGCTGATGAATTTACCCTCTCGAGTAAACAAATTTTCCTAATCTTTCTGTTCAAGCGCCATCTAC” the value was 1.06 RPM ratio (pull-down/input). Next, “GATGATTGTTCTCCCAGCTGATGAATTACATGGTTCGAGTAAACAAATTTTCCTAATCTTTCTGTTCAAGCGCCATCTAC”: 1.12 RPM ratio (pull-down/input); “GATGATTGTTCTCCCAGCTGATGAATTGCTTCCTTCGAGTAAACAAATTTTCCTAATCTTTCTGTTCAAGCGCCATCTAC”: 1.06 RPM ratio (pull-down/input).

Consider “GATGATTGTTCTCCCAGCTGATGAATTTCATAAATCGAGTAAACAAATTTTCCTAATCTTTCTGTTCAAGCGCCATCTAC”, for which the binding signal was 1.05 RPM ratio (pull-down/input). Next, “GATGATTGTTCTCCCAGCTGATGAATTGTATTATTCGAGTAAACAAATTTTCCTAATCTTTCTGTTCAAGCGCCATCTAC”: 1.67 RPM ratio (pull-down/input); “GATGATTGTTCTCCCAGCTGATGAATTGTTGTCGTCGAGTAAACAAATTTTCCTAATCTTTCTGTTCAAGCGCCATCTAC”: 2.33 RPM ratio (pull-down/input).

Turning to “GATGATTGTTCTCCCAGCTGATGAATTCTTTGTATCGAGTAAACAAATTTTCCTAATCTTTCTGTTCAAGCGCCATCTAC”, the binding signal was 1.21 RPM ratio (pull-down/input). For “GATGATTGTTCTCCCAGCTGATGAATTTGCCTCCTCGAGTAAACAAATTTTCCTAATCTTTCTGTTCAAGCGCCATCTAC” the value was 0.95 RPM ratio (pull-down/input); for “GATGATTGTTCTCCCAGCTGATGAATTTTGCATCTCGAGTAAACAAATTTTCCTAATCTTTCTGTTCAAGCGCCATCTAC”, 1.52 RPM ratio (pull-down/input); for “GATGATTGTTCTCCCAGCTGATGAATTCACCGCCTCGAGTAAACAAATTTTCCTAATCTTTCTGTTCAAGCGCCATCTAC”, 0.899 RPM ratio (pull-down/input).

As to “GATGATTGTTCTCCCAGCTGATGAATTGACCTTCTCGAGTAAACAAATTTTCCTAATCTTTCTGTTCAAGCGCCATCTAC”, the binding signal is 0.921 RPM ratio (pull-down/input). Next, “GATGATTGTTCTCCCAGCTGATGAATTCCTATCTTCGAGTAAACAAATTTTCCTAATCTTTCTGTTCAAGCGCCATCTAC”: 0.802 RPM ratio (pull-down/input); “GATGATTGTTCTCCCAGCTGATGAATTGCTTAGGTCGAGTAAACAAATTTTCCTAATCTTTCTGTTCAAGCGCCATCTAC”: 1.02 RPM ratio (pull-down/input). Take “GATGATTGTTCTCCCAGCTGATGAATTCTGACTTTCGAGTAAACAAATTTTCCTAATCTTTCTGTTCAAGCGCCATCTAC”: the binding signal is 0.897 RPM ratio (pull-down/input). Consider “GATGATTGTTCTCCCAGCTGATGAATTCGAGTGGTCGAGTAAACAAATTTTCCTAATCTTTCTGTTCAAGCGCCATCTAC”, for which the binding signal is 0.752 RPM ratio (pull-down/input). For “GATGATTGTTCTCCCAGCTGATGAATTTTTTATATCGAGTAAACAAATTTTCCTAATCTTTCTGTTCAAGCGCCATCTAC” the value was 1.08 RPM ratio (pull-down/input); for “GATGATTGTTCTCCCAGCTGATGAATTTCTTTGTTCGAGTAAACAAATTTTCCTAATCTTTCTGTTCAAGCGCCATCTAC”, 0.994 RPM ratio (pull-down/input); for “GATGATTGTTCTCCCAGCTGATGAATTATATAAATCGAGTAAACAAATTTTCCTAATCTTTCTGTTCAAGCGCCATCTAC”, 1.16 RPM ratio (pull-down/input). Turning to “GATGATTGTTCTCCCAGCTGATGAATTAACACGCTCGAGTAAACAAATTTTCCTAATCTTTCTGTTCAAGCGCCATCTAC”, the binding signal was 1.02 RPM ratio (pull-down/input).

As to “GATGATTGTTCTCCCAGCTGATGAATTGTTTAGTTCGAGTAAACAAATTTTCCTAATCTTTCTGTTCAAGCGCCATCTAC”, the binding signal was 1.94 RPM ratio (pull-down/input). Next, “GATGATTGTTCTCCCAGCTGATGAATTAGGTGATTCGAGTAAACAAATTTTCCTAATCTTTCTGTTCAAGCGCCATCTAC”: 1.06 RPM ratio (pull-down/input). Next, “GATGATTGTTCTCCCAGCTGATGAATTGTTGACGTCGAGTAAACAAATTTTCCTAATCTTTCTGTTCAAGCGCCATCTAC”: 2.22 RPM ratio (pull-down/input); “GATGATTGTTCTCCCAGCTGATGAATTGTGTATATCGAGTAAACAAATTTTCCTAATCTTTCTGTTCAAGCGCCATCTAC”: 1.9 RPM ratio (pull-down/input).
